PubChem BioAssay (NCATS)
Where “and” joins values, the source holds several entries; their conditions need not be identical. Identical values can stand only once. Inconclusive results are not listed. Calls of active or inactive are those of the source. Unless noted, the call rests on the fitted dose curve; in most records, active means well fitted curve in the direction sought with a large enough effect; inconclusive means small, poorly fitted or top-dose-only effect, or another doubt; inactive means no such curve, though single readings can be large; an effect the other way counts as inactive or inconclusive.

What was measured:
[1] = Cell Viability - N2a (AID 540); conditions: N2a mouse neuroblastoma cell viability; at 92.2 µM (top of the series);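 further: plate controls were DMSO alone for no effect and tamoxifen control for full effect; nearly all actives have a fitted effect of over 45% in size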
Method in brief: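 Mouse neuroblastoma N2a cells (1500/well) were preincubated 5 hr at 37 °C, then exposed to compounds for 40 hr at 37 °C in complete medium. Viability was read as intracellular ATP by CellTiter-Glo luminescence; AC50 from Hill fits.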

[2] = Cellular Toxicity (caspase-3) HepG2 (AID 654);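 further: cells exposed to compound for 16 hours before reading; 0% = DMSO alone and 100% = caspase signal from 100 µM tamoxifen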
Method in brief: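 HepG2 cells (1500/well) in complete medium were treated with compounds for 16 hr at 37 °C. Caspase-3/7 activity was then read as luminescence from peptide-aminoluciferin cleavage. AC50 came from Hill fits, normalized to DMSO and 100 uM tamoxifen.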

[3] = Cellular Toxicity (caspase-3) Hek293 (AID 664);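 further: cells exposed to compound for 16 h at 37 °C before readout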
Method in brief: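 HEK293 cells were exposed to compounds in complete medium for 16 hr at 37 °C, then caspase-3/7 activity was read by Caspase-Glo 3/7 luminescence after 20 min at room temperature. Data normalized to DMSO and 100 uM tamoxifen; AC50 from Hill fits.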

[4] = MultiTox-Fluor Cytotoxicity Assay - LYMP1-002 - Live Cells (AID 955); further: on the % scale 0 is the no-effect control and ±100 the full control effect
Method in brief: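 Human lymphoblastoid LYMP1-002 cells, 2500/well in complete medium, rested 5 hr at 37 C, then exposed to compounds for 16 hr at 37 C. Live-cell protease cleavage of GF-AFC read by fluorescence (Ex/Em 405/510) after 60 min at room temperature; AC50 from Hill fits.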

[5] = MultiTox-Fluor Cytotoxicity Assay - LYMP1-002 - Dead Cells (AID 960);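 further: 0% = DMSO and 100% = tetraoctylammonium bromide; nearly all actives have a fitted effect of over 60% in size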
Method in brief: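 Human lymphoblastoid cells (LYMP1-002), 2500/well in complete medium, were exposed to compounds for 16 hr at 37 C. Dead-cell protease activity was read as bis-AAF-R110 fluorescence (Ex/Em 485/520), normalized to DMSO and 15 uM tetraoctylammonium bromide; AC50 from Hill fits.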

[6] = MultiTox-Fluor Cytotoxicity Assay - LYMP1-003 - Live Cells (AID 962);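 further: 0% = DMSO only and full loss = 92 µM tetraoctylammonium bromide; cytotoxic hits lower the live-cell protease signal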
Method in brief: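 LYMP1-003 human lymphoblastoid cells (2500/well) in complete medium were preincubated 5 hr at 37 C, then exposed to compounds for 16 hr at 37 C. Live-cell protease cleavage of GF-AFC read by fluorescence (Ex/Em 405/510); AC50 from Hill fits.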

[7] = Cell Viability - LYMP1-003 - Assay at 24 hr (AID 963);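 further: plate controls were DMSO only for no effect and tetraoctylammonium bromide positive control for full effect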
Method in brief: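 Human lymphoblastoid LYMP1-003 cells (2500/well) were rested 5 hr at 37 C, then exposed to compounds in complete medium for 24 hr at 37 C. Cellular ATP was quantified by CellTiter-Glo luminescence, and AC50 values came from Hill fits of concentration-response data.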

[8] = Cell Viability - LYMP2-003 (AID 965);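 further: cells exposed to compounds for 24 h before reading; 0% = DMSO only and full effect = 92 µM tetraoctylammonium bromide; nearly all actives have a fitted effect of over 50% in size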
Method in brief: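 CellTiter-Glo luminescence quantified ATP loss after 24 h compound treatment of LYMP2-003 lymphoblastoid cells at 37 C. Titration series were fitted with the standard Hill equation to give AC50.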

[9] = Cell Viability - LYMP2-005 (AID 967);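 further: plate controls were DMSO only for no effect and 92 µM tetraoctylammonium bromide control for full effect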
Method in brief: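 LYMP2-005 human lymphoblastoid cells (2500/well) were treated with compounds for 24 h at 37 C. Intracellular ATP was then measured by CellTiter-Glo luminescence after 30 min at room temperature. AC50 values came from Hill-equation fits of qHTS concentration-response data.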

[10] = Cell Viability - LYMP2-011 (AID 969);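 further: 0% = DMSO only and full inhibition = 92 µM tetraoctylammonium bromide; nearly all actives have a fitted effect of over 60% in size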
Method in brief: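 Human lymphoblastoid cells (2500/well) were plated in complete medium, preincubated 5 hr at 37 C, then exposed to compounds for 24 hr at 37 C. Intracellular ATP was read by CellTiter-Glo luminescence, and AC50 came from Hill-equation concentration-response fits.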

[11] = Cell Viability - LYMP2-013 (AID 970);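 further: 0% = DMSO only and full inhibition = tetraoctylammonium bromide control; nearly all actives have a fitted effect of over 55% in size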
Method in brief: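 Human lymphoblastoid cells, 2500/well, were preincubated 5 hr at 37 C, then treated with compounds for 24 hr at 37 C in complete medium. Intracellular ATP was read by CellTiter-Glo luminescence; AC50 from Hill-equation fits of concentration-response data.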

[12] = Cell Viability - LYMP2-015 (AID 971);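 further: 0% = DMSO only and full effect = 92 µM tetraoctylammonium bromide; nearly all actives have a fitted effect of over 55% in size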
Method in brief: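 Human lymphoblastoid cells (2500/well) in complete medium were preincubated 5 hr at 37 C, then compound-treated 24 hr at 37 C. Intracellular ATP was read by CellTiter-Glo luminescence after 30 min at room temperature; AC50 came from Hill-equation concentration-response fits.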

[13] = Cell Viability - LYMP2-025 (AID 976);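 further: plate controls were DMSO only for no effect and tetraoctylammonium bromide control for full effect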
Method in brief: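 Human lymphoblastoid LYMP2-025 cells (2500/well) were pre-incubated 5 hr at 37 C, then treated with compounds for 24 hr at 37 C in complete medium. Viability was read as intracellular ATP by CellTiter-Glo luminescence; AC50 from Hill fits.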

[14] = Cell Viability - LYMP2-006 (AID 978); further: on the % scale 0 is the no-effect control and ±100 the full control effect; nearly all actives have a fitted effect of over 60% in size
Method in brief: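 Potency values are Hill-fit AC50s for decreases in intracellular ATP (CellTiter-Glo luminescence). LYMP2-006 lymphoblastoid cells, 2500 per well, were exposed to compound in complete culture medium for 24 hr at 37 C.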

[15] = Cell Viability - LYMP2-008 (AID 980); further: on the % scale 0 is the no-effect control and ±100 the full control effect; nearly all actives have a fitted effect of over 60% in size
Method in brief: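 Human lymphoblastoid cells (2500/well) were plated, held 5 hr at 37 C, then exposed to compounds for 24 hr at 37 C in complete medium. Intracellular ATP was read by CellTiter-Glo luminescence; AC50 from Hill-fitted concentration-response.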

[16] = Cell Viability - LYMP1-002 - Assay at 24 hr (AID 993); further: on the % scale 0 is the no-effect control and ±100 the full control effect
Method in brief: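 Human lymphoblastoid LYMP1-002 cells, 2500/well in complete medium, were treated with compounds for 24 h at 37 C; intracellular ATP was read by CellTiter-Glo luminescence. AC50 values came from Hill-equation fits of qHTS concentration-response data.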

[17] = Cell Viability - LYMP1-002 - Assay at 40 hr (AID 994)
Method in brief: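 Human lymphoblastoid cells, 2500/well in complete medium, were preincubated 5 hr at 37 C, then exposed to compounds for 40 hr at 37 C. Intracellular ATP was read by CellTiter-Glo luminescence after 30 min at room temperature; AC50 from Hill-equation fits.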

[18] = target: Peroxisome proliferator-activated receptor delta (Homo sapiens) (UniProt Q03181); assay: qHTS assay for small molecule agonists of peroxisome proliferator-activated receptor delta signaling (AID 588534; calls by dose curve;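 further: 0% = DMSO basal wells and 100% = positive control agonist at 10 µM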)
Method in brief: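 Cell-based beta-lactamase reporter assay run in agonist mode: cells seeded and incubated 5 hrs at 37 C, compounds added and incubated 18 hrs at 37 C. CCF4 dye fluorescence read after 2 hrs at RT; EC50 and efficacy from Hill fits.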

[19] = target: Peroxisome proliferator-activated receptor alpha (Homo sapiens) (UniProt Q07869); assay: qHTS assay for small molecule agonists of the peroxisome proliferator-activated receptor alpha (PPARalpha) signaling pathway (AID 651778); conditions: PathHunter PPARalpha complementation, chemiluminescence, 6 h; stronger effect = higher value; further: % of control where 0% means no effect
Method in brief: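 Enzyme-fragment complementation assay in which ligand-bound PPARalpha translocates and forms an active enzyme that generates chemiluminescence. Cells were plated overnight, exposed to compound for 6 hr at 37 C, and then given detection reagent for 60 min at room temperature.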

[20] = qHTS assay for small molecule agonists of the antioxidant response element (ARE) signaling pathway measured by Nrf2-dependant transcriptional activity (AID 720636; active means well fitted curve in the direction sought with a large enough effect in the repeat runs; an effect the other way counts as inactive or inconclusive; further: % of control where 0% means no effect)
Method in brief: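 Nrf2-dependent transcription read as ONE-Glo luciferase signal from ARE-luc HepG2 reporter cells after 16 hr compound treatment at 37 C, 5% CO2, in assay medium with 1% dialyzed FBS.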

Sequence of Peroxisome proliferator-activated receptor alpha (Homo sapiens) (Q07869 whole entry, looked up, the tested form may be a part): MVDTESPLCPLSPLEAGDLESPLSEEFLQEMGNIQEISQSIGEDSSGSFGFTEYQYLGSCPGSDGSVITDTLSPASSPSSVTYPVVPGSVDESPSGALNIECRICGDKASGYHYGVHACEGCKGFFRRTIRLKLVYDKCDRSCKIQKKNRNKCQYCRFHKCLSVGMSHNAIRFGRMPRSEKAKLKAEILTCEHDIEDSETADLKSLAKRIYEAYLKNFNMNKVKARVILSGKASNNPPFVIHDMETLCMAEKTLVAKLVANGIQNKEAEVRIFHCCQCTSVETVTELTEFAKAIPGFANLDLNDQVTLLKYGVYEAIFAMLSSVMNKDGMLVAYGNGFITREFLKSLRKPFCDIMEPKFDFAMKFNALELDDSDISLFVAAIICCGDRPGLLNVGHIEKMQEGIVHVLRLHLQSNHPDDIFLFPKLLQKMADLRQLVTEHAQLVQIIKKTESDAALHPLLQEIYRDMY
Sequence of Peroxisome proliferator-activated receptor delta (Homo sapiens) (Q03181 whole entry, looked up): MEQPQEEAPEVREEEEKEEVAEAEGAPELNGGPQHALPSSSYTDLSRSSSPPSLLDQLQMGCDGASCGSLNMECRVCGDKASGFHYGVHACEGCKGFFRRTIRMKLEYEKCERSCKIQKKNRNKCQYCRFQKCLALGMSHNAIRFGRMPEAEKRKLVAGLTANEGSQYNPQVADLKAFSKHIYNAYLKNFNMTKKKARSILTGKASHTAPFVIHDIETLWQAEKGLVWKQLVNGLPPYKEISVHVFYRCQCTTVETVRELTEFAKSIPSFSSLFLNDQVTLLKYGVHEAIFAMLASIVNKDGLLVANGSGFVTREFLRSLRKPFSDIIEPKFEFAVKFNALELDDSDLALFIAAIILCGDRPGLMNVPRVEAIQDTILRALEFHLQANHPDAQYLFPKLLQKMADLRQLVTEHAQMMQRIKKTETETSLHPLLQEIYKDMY

O=C(Cl)/C=C/C(=O)Cl
inactive: activity change, negative = cytotoxicity [1] 3.07% | outcome [2] | outcome [3] | outcome [4] | Potency [5] | Potency [6] | Potency [7] | Potency [8] | Potency [9] | Potency [10] | Potency [11] | Potency [12] | Potency [13] | Potency [14] | Potency [15] | Potency [16] | Potency [17] | outcome [18] | max response [19] -3.04% | outcome [20]

CCN(CC)c1ccccc1
inactive: activity change, negative = cytotoxicity [1] 3.96% | outcome [2] | outcome [3] | outcome [4] | Potency [5] | Potency [6] | Potency [7] | Potency [8] | Potency [9] | Potency [10] | Potency [11] | Potency [12] | Potency [13] | Potency [14] | Potency [15] | Potency [16] | Potency [17] | max response [19] -1.88% | outcome [20]

C=CCOC(C)=O
inactive: activity change, negative = cytotoxicity [1] -14.3% | outcome [2] | outcome [3] | outcome [4] | Potency [5] | Potency [6] | Potency [7] | Potency [8] | Potency [9] | Potency [10] | Potency [11] | Potency [12] | Potency [13] | Potency [14] | Potency [15] | Potency [16] | Potency [17] | max response [19] 7.33% | outcome [20]

Cc1ccccc1N
inactive: activity change, negative = cytotoxicity [1] -19.6% and 1.37% | outcome [2] | outcome [3] | outcome [4] | Potency [5] | Potency [6] | Potency [7] | Potency [8] | Potency [9] | Potency [10] | Potency [11] | Potency [12] | Potency [13] | Potency [14] | Potency [15] | Potency [16] | Potency [17] | outcome [18] | max response [19] -4.65% and -3.69% | outcome [20]

C[C@]12CC[C@H]3[C@@H](CCC4=CC(=O)CC[C@@]43C)[C@@H]1CC[C@@H]2O
inactive: activity change, negative = cytotoxicity [1] -5.73% | outcome [2] | outcome [3] | outcome [4] | Potency [5] | Potency [6] | Potency [7] | Potency [8] | Potency [9] | Potency [10] | Potency [11] | Potency [12] | Potency [13] | Potency [14] | Potency [15] | Potency [16] | Potency [17] | outcome [18] | max response [19] -2.99% | outcome [20]

O=[N+]([O-])c1ccc(Cl)c(Cl)c1
inactive: activity change, negative = cytotoxicity [1] -3.37% | outcome [2] | outcome [3] | outcome [4] | Potency [5] | Potency [6] | Potency [7] | Potency [8] | Potency [9] | Potency [10] | Potency [11] | Potency [12] | Potency [13] | Potency [14] | Potency [15] | Potency [16] | Potency [17] | outcome [18] | max response [19] -3.39% | outcome [20]

C=CC(N)=O
inactive: activity change, negative = cytotoxicity [1] 1.31% and 7.69% | outcome [2] | outcome [3] | outcome [4] | Potency [5] | Potency [6] | Potency [7] | Potency [8] | Potency [9] | Potency [10] | Potency [11] | Potency [12] | Potency [13] | Potency [14] | Potency [15] | Potency [16] | Potency [17] | outcome [18] | outcome [20]

Clc1nc(Cl)nc(Nc2ccccc2Cl)n1
inactive: activity change, negative = cytotoxicity [1] 9.08% | outcome [2] | outcome [3] | outcome [4] | Potency [5] | Potency [6] | Potency [7] | Potency [8] | Potency [9] | Potency [10] | Potency [11] | Potency [12] | Potency [13] | Potency [14] | Potency [15] | Potency [16] | Potency [17] | outcome [18] | max response [19] 1.31% and 8.11%
